# Sfp PPTase inh: Sfp phosphopantetheinyl transferase inhibition. Q9F4F7. Biochemical Sfp PPTase activity, qHTS. Potency, µM, for inactives: largest response in the series, negative = inhibition, usual class: inhibitors. actives 3.5% (n = 310,000). AID 1490;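 also: the enzyme is Sfp with the accession as filed and its product quenches rhodamine fluorescence; 0% = enzyme reaction without inhibitor and -100% = no enzyme wells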
#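 Fluorescence-quenching assay: 15 nM Sfp-PPTase preincubated 15 min at room temperature with compound, then 5 uM rhodamine-CoA and 12.5 uM BHQ-2-labelled YbbR peptide added. Fluorescence (ex 525/em 598 nm) read at start and after 30 min; difference gives rate.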
# ALDH1A1 block: ALDH1A1 (human) enzyme inhibition | actives 7.3% (n = 220,000) | Purified ALDH1A1, NADH fluorescence, propionaldehyde substrate | AID 1030 | Potency, µM (top dose mostly 75.3 µM), for the others: at the top dose activity, negative = inhibition, actives largely listed as inhibitors; active = well fitted inhibition curve with a large enough effect, not every such curve was filed as active; inconclusive = small, poorly fitted or top-dose-only effect, or another doubt; inactive = no such curve, though single readings can be large or run the other way;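 also: plate controls were no enzyme wells and a reference inhibitor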
# Target sequence (P00352 whole entry, looked up): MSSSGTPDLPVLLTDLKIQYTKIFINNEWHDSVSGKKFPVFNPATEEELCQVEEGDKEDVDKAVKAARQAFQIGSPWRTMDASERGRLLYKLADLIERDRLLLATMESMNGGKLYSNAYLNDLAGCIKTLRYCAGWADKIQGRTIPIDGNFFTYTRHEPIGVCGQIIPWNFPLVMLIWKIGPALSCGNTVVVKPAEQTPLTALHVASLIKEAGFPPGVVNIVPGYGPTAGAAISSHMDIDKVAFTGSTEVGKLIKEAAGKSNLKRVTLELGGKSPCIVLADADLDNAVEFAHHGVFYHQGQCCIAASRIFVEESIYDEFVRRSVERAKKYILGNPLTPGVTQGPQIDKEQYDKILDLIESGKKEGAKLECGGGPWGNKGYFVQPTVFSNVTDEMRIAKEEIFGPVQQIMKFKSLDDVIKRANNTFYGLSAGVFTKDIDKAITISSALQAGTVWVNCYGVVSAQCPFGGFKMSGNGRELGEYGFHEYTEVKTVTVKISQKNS
# Gal4-VP16 FLuc: counter-screen for ROR gamma inhibitors: Gal4-VP16 reporter; Drosophila S2 Gal4-VP16 UAS-luciferase, luminescence, 20 h; Potency, µM (highest dose often 53.6 µM), inactives show at the highest dose activity, negative = inhibition, usual class: inhibitors; actives 3.5% (n = 310,000); AID 2546;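 also: Gal4-VP16 expression switched on by copper sulfate through the metallothionein promoter; nearly all actives have a fitted effect of over 50% in size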
# PLK1 PBD inh: blocks phosphopeptide binding to human PLK1 polo-box domain; Potency, µM, inactives show max response, negative = inhibition, most hits filed as inhibitors; P53350; Plk1 PBD binding of FITC phosphopeptide, fluorescence polarization; actives 2.8% (n = 360,000); AID 720504; also: series mostly up to about 57 µM; nearly all actives have a fitted effect of over 65% in size
# RORgamma inh: ROR gamma (mouse) transcription inhibition; P51450; Drosophila S2 Gal4-RORgamma UAS-luciferase reporter, 20 h; Potency, µM (highest dose often 53.6 µM), without a hit: top-dose activity change, negative = inhibition, most hits filed as inhibitors; actives 5.4% (n = 310,000); AID 2551; also: nearly all actives have a fitted effect of over 60% in size
#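 Drosophila S2 cells stably expressing Gal4-DBD/mouse RORγ fusion under metallothionein promoter plus UAS-luciferase; compound 1 h, then 700 uM CuSO4 induction for 20 h at ambient temperature; inhibition read as reduced luminescence.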
# Active calls of the source: *; ? = inconclusive; . = no result shown; [ ] = dose if it differs, or a comment. Shown are actives, neighbours in structure and some others; about 12% of the full set was active somewhere. Unless noted, calls follow the shape of the dose curve; as a rule, active = well fitted curve in the direction sought with a large enough effect; inconclusive = small, poorly fitted or top-dose-only effect, or another doubt; inactive = no such curve, though single readings can be large; an effect the other way counts as inactive or inconclusive. Unless noted, % is scaled to controls: 0 for no effect and ±100 for the full control effect; potency is read from the fitted curve at half-maximal effect.
SMILES,Sfp PPTase inh,ALDH1A1 block,Gal4-VP16 FLuc,PLK1 PBD inh,RORgamma inh
O=C(COc1ccc(CNC[C@H]2O[C@@H](n3ccc(=O)[nH]c3=O)[C@H](O)[C@@H]2O)cc1)Nc1ccccn1,.,.,.,-6%,.
O=C(CC1CS(=O)(=O)CC1CC(=O)Nc1ccc2c(c1)OCCO2)Nc1ccc2c(c1)OCCO2 (stereo not given),22µM*,?,-19%,-29%,-26%
O=C(CSc1nnc(-c2ccccc2Cl)o1)Nc1ccc2c(c1)OCCO2,11%,20µM*,?,-2%,?
COc1cnc(-c2ccccn2)nc1N(C)C,16µM*,7%,?,0%,18µM*
O=C(c1cnccn1)N1CCC[C@@]2(CCN(c3ccccn3)C2)C1,26%,10%,-2%,.,-5%
C=CCc1c(C)nc(-c2ccccc2)nc1Nc1ccccc1O,9%,-2%,-10%,-9%,?
CC(C)=C1CCC(C)CC1=O (stereo not given),.,1%,2%,.,7%
Cc1ccc(S(=O)(=O)N/N=C\c2ccc([N+](=O)[O-])o2)cc1,-13%,?,-5%[0.365 µM],-18%,-18%
CC(C)N(C(=O)[C@H]1CC(CC(=O)NCC23CC4CC(CC(C4)C2)C3)C(=O)N2CCc3c([nH]c4ccccc34)[C@]12C)C(C)C (stereo not given in full),.,.,.,-18%,.
Cc1[nH]n(-c2ccc(Br)cc2)c(=O)c1/C=N/NC(=O)c1ccccc1,16%,.,0.13µM*,-8%,0.28µM*
Clc1ccc([C@H](Cn2ccnc2)OCc2c(Cl)cccc2Cl)c(Cl)c1,2%,-8%[20.9 µM],?,.,?
CC(=O)Nc1cccc(/C(C)=N/NC(=O)c2ccc(Cl)cc2Cl)c1,12%,3%,-4%,9%,38%
NC(=NC1C2CC3CC(C2)CC1C3)Nc1ccc(I)cc1 (stereo not given),29%,-6%,-4%,.,-6%
CCCCC1=NN2C(=N)CC(=O)N=C2S1,6%,?,1%,-2%,10µM*
Cc1cc(OC(F)F)ccc1NC(=S)NC1CCCC1,19%,.,7.1µM*,-2%,2.5µM*
CC(=O)c1cc(C)oc1C,.,-24%,0%,.,-1%
COc1cc(Cl)c(NS(=O)(=O)c2c(C(=O)N3CCCC3)c(C)n(C)c2C)c(OC)c1,23%,.,0%,27µM*,-17%
c1ccc(COc2ccc(-c3cc4nc(NCCN5CCOCC5)ccn4n3)cc2)cc1,.,.,.,6%,.
C(=N\Nc1nc2ccccc2[nH]1)/c1ccc2c(c1)OCO2,-80%,3%,?,0%,13µM*
NCC1O[C@@H](OC2C(N)C[C@H](N)[C@@H](O[C@H]3OC(CO)C(O)C(N)C3O)C2O)C(O)C(O)C1O (stereo not given in full),17%,7%,7%,.,1%
CCOC(=O)c1c(-c2ccc(F)cc2)csc1NC(=O)C1CC=CCC1C(=O)O (stereo not given),40µM*,?,1%[10 µM],24µM*,2%
CCCc1c(C(=O)N/N=C/C=C/c2ccccc2)nnn1-c1nonc1N,.,.,.,-16%,.
CC(C)CC(=O)NC(=S)Nc1cccc(NC(=O)c2ccccc2Cl)c1,-9%,?,?,-15%,?
CC(C)NC(=O)C1(C)CN(S(C)(=O)=O)CC(=O)N1Cc1cccc(C(F)(F)F)c1 (stereo not given),.,.,.,-12%,.
Cc1cccc(CSc2nnc(-c3ccco3)n2C)c1,7%,?,4%,-11%,27%
SMILES,Sfp PPTase inh,ALDH1A1 block,Gal4-VP16 FLuc,PLK1 PBD inh,RORgamma inh
Cc1ccc(CN(Cc2ccccc2)C(=S)NCC(=O)NCc2cccnc2)o1,25µM*,?,7%,?,-14%
CC(C)(Oc1ccc(C2CCCc3ccccc32)cc1)C(=O)O (stereo not given),-3%,.,3%,.,13%
O=C(CSc1nc2[nH]ncc2c(=O)n1-c1ccccc1Br)NCc1ccccc1Cl,2%,13µM*,25%,-12%,45%
CCCOC(=O)C1=C(C)NC(=O)NC1c1ccc(Br)s1 (stereo not given),-3%,4%,-7%,24µM*,1%
O=C(CCSc1ccccn1)Nc1ccc(Br)cc1,-11%,-9%,-3%,0%,36%
COc1ccc(C(=O)NC(=S)Nc2nnn(C)n2)cc1,56µM*,11µM*,-26%,?,5.6µM*
CN(C)/N=C/c1ccc(Sc2ccccc2[N+](=O)[O-])o1,-3%,?,1%,6µM*,37%
CC1(C)C(=O)C=CC(=O)C(C)(C)C(=O)C=CC(=O)C(C)(C)C2=CC=C(O2)C(C)(C)C(=O)C=CC1=O,.,.,.,6µM*,.
C[C@@H]1CN([C@@H](C)CO)C(=O)c2ccccc2-c2ccccc2CO[C@@H]1CN(C)S(=O)(=O)c1ccc(C(F)(F)F)cc1,.,.,.,7%,.
COc1cccc(CCN2C(=O)CCC3=C2CCC3=O)c1,.,.,.,-1%,.
Cc1sc2nc(CN3CCC(C)CC3)nc(Cl)c2c1C,20%,5%,4%,.,18µM*
N#CC1=C(N)N(c2ccc(Oc3ccccc3)cc2)C(=O)C1,20%,25µM*,-8%,-4%,-33%
Brc1ccc2nc(C3CCCCC3)c(CC3CCCCC3)n2c1,.,.,.,4%,.
Cc1nc(N2CCc3ccccc3C2)[nH]c(=O)c1Cc1ccccc1,5%,-8%,2%,1%,44%
CC(C)=CCC/C(C)=C/CO/N=C1/C[C@@H](O)[C@@H](O)[C@@H]2[C@@H]3C(=O)N(Cc4ccccc4)C(=O)[C@H]3CC[C@@H]12,10%,5%[13.5 µM],-2%[10 µM],.,-6%[10 µM]
CC1OC(C2CCCCC2)Cc2[nH]c(=S)[nH]c(=O)c21 (stereo not given),.,.,.,-11%,.
N#Cc1c2c(c(-c3ccccc3Cl)[nH]c1=S)CCCC2,?,-5%,16µM*,17µM*,16µM*
CCOC(=O)c1c(C)[nH]c(C)c1C(=O)CSc1nc2ccccc2c(=O)n1-c1ccc(Cl)cc1,7%,?,-5%,-6%,?
CCCCCNC(=O)C(c1cc2ccccc2o1)n1c(=O)c(-c2ccco2)nc2ccccc21 (stereo not given),.,.,.,7.5µM*,.
Cn1cccc1Cc1nnc(SCC(=O)Nc2cccc(Cl)c2)n1-c1ccc(F)cc1,-7%,-6%,-3%,27µM*,?
COc1ccc(/C=C/C=N/NC(=O)COc2ccc(OC)cc2)cc1,4%,4%,10%,-13%,-39%
N#CC1=C(N)OC2=C(CN(Cc3ccccc3)C/C2=C\c2cccnc2)C1c1cccnc1 (stereo not given),-23%,1.3µM*,11%,-6%,?
Cc1c(C)[n+](=O)c(-c2ccc(Br)cc2)c(C)n1[O-],14%,.,-5%,-6%,-8%
CCNC(=O)C1(C)CCCN(Cc2ccc3ccccc3c2Br)C1 (stereo not given),.,.,.,0%,.
Cn1c(=O)oc2cc(S(=O)(=O)NC3CCCc4ccccc43)ccc21 (stereo not given),3%,-11%,-15%,5%,-12%
Cn1ccnc1SCC(=O)c1ccc(Cl)cc1,?,14µM*,-25%,-29%,?
CC1=Nc2ccccc2/C1=C/c1c(N)n2c(S(=O)(=O)CC(C)C)nsc2nc1=O,-7%,-5%,-1%,?,4%
